Assay results from PubChem BioAssay (Tox21).
Results filed as inconclusive are left out. Active and inactive are the calls of the source. Unless noted, calls come from the whole dose curve.

Assays:
[1] = Nuclear factor erythroid 2-related factor 2/antioxidant responsive element (Nrf2/ARE) small molecule agonists: qHTS cell viability counter screen in human keratinocytes (AID 1919968; active = well fitted curve in the direction sought with a large enough effect in the repeat runs; an effect the other way counts as inactive or inconclusive; note: nearly all actives have a fitted effect of over 55% in size)
Procedure, shortened: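 Fluorescence read-out from CellTiter-Fluor after 1 h at 37 C. Wells held HaCaT-derived ARE-luciferase reporter cells (1,500/well) treated 23 h with DMSO-dissolved compounds. Run in the same wells as the luciferase agonist read.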

[2] = Nuclear factor erythroid 2-related factor 2/antioxidant responsive element (Nrf2/ARE) small molecule agonists: luciferase reporter gene qHTS assay in human keratinocytes (AID 1919969); note: nearly all actives have a fitted effect of over 35% in size
[3] = target: Gonadotropin-releasing hormone receptor (Homo sapiens) (UniProt P30968); experiment: Human gonadotropin-releasing hormone receptor (GnRHR) small molecule agonists, calcium flux assay in GnRHR-HEK293 cells (AID 1920063); note: nearly all actives have a fitted effect of over 35% in size
Procedure, shortened: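 Calcium-dye fluorescence, Ex/Em=480/540, recorded every 1 sec over 3 min after compound addition to GnRHR-HEK293 cells. Cells had been seeded 18 hours earlier and dye-loaded for 1 hour at 37 C. Fifteen concentrations, triplicates.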

[4] = target: KiSS-1 receptor (Homo sapiens) (UniProt Q969F8); experiment: Human kisspeptin (KISS1R) small molecule agonists, calcium flux assay in KISS1R-HEK293 cells (AID 1920064; active = well fitted curve in the direction sought with a large enough effect in the repeat runs; an effect the other way counts as inactive or inconclusive)
Procedure, shortened: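 Calcium flux read-out: kinetic fluorescence at Ex/Em=480/540, 1 s intervals over 3 min, after pin-tool compound addition to dye-loaded KISS1R-HEK293 cells. Fifteen concentrations, triplicates.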

[5] = G protein-coupled receptor (GPCR) small molecule agonists, calcium flux assay: HEK293 wild type cell line counter screen (AID 1920065)
Procedure, shortened: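 Agonist mode; 18 h seeding at 37 C, 1 h dye load at 37 C; compounds pinned from DMSO, ATP as positive control; kinetic fluorescence 480/540 nm, 3 min, 1 s reads; 15 concentrations, triplicate.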

[6] = p53 small molecule agonists, cell-based qHTS assay with human liver microsomes (AID 1963577);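 note: p53 response element beta-lactamase reporter cells with liver microsomes plus NADPH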
Procedure, shortened: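 Reporter activation was measured by LiveBLAzer fluorescence intensity in p53RE-bla cells, which had been exposed to compounds for 16 h at 37 C alongside 0.5 mg/mL human liver microsomes and 0.5 mg/mL NADPH (final concentrations).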

[7] = p53 small molecule agonists, cell-based qHTS assay with rat liver microsomes (AID 1963578)
Procedure, shortened: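 Compound in DMSO added to p53RE-bla cells 5 h post-plating; rat microsomes/NADPH 0.5 mg/mL final; 16 h, 37 C; LiveBLAzer 2 h RT.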

[8] = p53 small molecule agonists, cell-based qHTS assay with human liver microsomes: qHTS cell viability counter screen (AID 1963579); note: nearly all actives have a fitted effect of over 45% in size
Procedure, shortened: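 HLM-supplemented (0.5 mg/mL final) and NADPH-supplemented (0.5 mg/mL final) p53RE-bla cultures, 4,000 cells per well, were dosed with compounds in DMSO for 16 h at 37 C; luminescent ATP detection (CellTiter-Glo, 30 min, room temperature) quantified surviving cells.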

[9] = p53 small molecule agonists, cell-based qHTS assay with rat liver microsomes: qHTS cell viability counter screen (AID 1963580); note: nearly all actives have a fitted effect of over 45% in size
Procedure, shortened: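 After the beta-lactamase ratio was read, CellTiter-Glo was added to the same wells and luminescence measured at 30 min; cells had been treated 16 h at 37 C with compounds, rat liver microsomes and NADPH (0.5 mg/mL final each).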

[10] = p53 small molecule agonists, cell-based qHTS assay: qHTS cell viability counter screen (AID 1963581); note: nearly all actives have a fitted effect of over 45% in size
Procedure, shortened: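 Cytotoxicity read-out: ATP-based luminescence (CellTiter-Glo, 30 min RT) measured in the same wells as the p53 reporter assay, HCT-116 p53RE-bla cells, 16 h compound exposure at 37 C.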

[11] = p53 small molecule agonists, cell-based qHTS assay (AID 1963582; active = well fitted activation curve with a large enough effect in the signal ratio in the repeat runs, not every such curve was filed as active; the % refers to the signal ratio)
Procedure, shortened: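 Fluorescence intensity read-out of a beta-lactamase reporter under a p53 response element. Cells were exposed to DMSO-dissolved compounds for 16 h at 37 C, then developed with FRET substrate for 2 h at RT.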

[12] = target: 5-hydroxytryptamine receptor 2A (Homo sapiens) (UniProt P28223); experiment: 5-hydroxytryptamine receptor 2A (HTR2A) small molecule agonists, cell-based qHTS assay (AID 1963587); note: nearly all actives have a fitted effect of over 30% in size
Procedure, shortened: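 CHO cells stably expressing human HTR2A, plated 18 h, loaded with calcium dye 1 h at 37 C. Agonist mode: compounds added and intracellular calcium fluorescence recorded kinetically for 2 min at 1 sec intervals.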

[13] = target: Muscarinic acetylcholine receptor M1 (Homo sapiens) (UniProt P11229); experiment: Cholinergic receptor muscarinic 1 (CHRM1) small molecule antagonists, cell-based qHTS assay (AID 1963588); note: nearly all actives have a fitted effect of over 40% in size
Procedure, shortened: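 Compounds were tested at 15 concentrations in three independent runs. Dye-loaded CHRM1-CHO cells were exposed 5 min at room temperature before stimulation by acetylcholine added at 50nM. Intracellular calcium was read kinetically on FDSS for 3 min.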

[14] = target: Muscarinic acetylcholine receptor M1 (Homo sapiens) (UniProt P11229); experiment: Cholinergic receptor muscarinic 1 (CHRM1) small molecule agonists, cell-based qHTS assay (AID 1963589); note: nearly all actives have a fitted effect of over 35% in size
Procedure, shortened: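 Calcium flux read-out: kinetic fluorescence at 1 sec intervals after pin-tool compound addition to dye-loaded CHRM1-CHO cells (human M1). Agonist mode; 15 concentrations tested in triplicate independent runs.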

[15] = cAMP Responsive Elements (CRE) small molecule agonists, cell-based qHTS assay (AID 1963590)
Procedure, shortened: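 Beta-lactamase reporter readout: LiveBLAzer B/G FRET substrate, 2 h at room temperature, added after 3 h compound treatment of CRE-bla HEK 293T cells at 37 C/5% CO2.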

[16] = cAMP Responsive Elements (CRE) small molecule antagonists, cell-based qHTS assay (AID 1963591; active = well fitted inhibition curve with a large enough effect in the signal ratio in the repeat runs, not every such curve was filed as active; the % refers to the signal ratio)
Procedure, shortened: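 HEK293T CRE-bla; 18 h preincubation; compound pin-transfer; NKH477 0.25 uM final, 3 h, 37 C; LiveBLAzer FRET substrate 2 h RT.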

[17] = target: Beta-2 adrenergic receptor (Homo sapiens) (UniProt P07550); experiment: Adrenergic beta2 receptor (ADRB2) small molecule antagonists, cell-based qHTS assay (AID 1963592); note: series mostly up to about 92 µM; nearly all actives have a fitted effect of over 50% in size
Procedure, shortened: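 Assay format: CHO-ADRB2 cells, 18-20hr seeding at 37C/5% CO2, then compound plus 1nM isoproterenol agonist mix for 0.5hr RT. Homogeneous time-resolved fluorescence cAMP detection after 1hr, expressed as 665/615 nm ratio.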

[18] = target: D(2) dopamine receptor (Homo sapiens) (UniProt P14416); experiment: Dopamine D2 receptor (DRD2) small molecule agonists, cell-based qHTS assay (AID 1963594); note: nearly all actives have a fitted effect of over 35% in size
Procedure, shortened: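 HEK293 cells stably expressing human DRD2, pre-treated with PDE inhibitor Ro20-1724 (0.1 mM final) and compound 10 min at room temperature, then stimulated with NKH477 (200nM […]) for 30 min. cAMP read by HTRF (665/620 nm).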

[19] = target: D(2) dopamine receptor (Homo sapiens) (UniProt P14416); experiment: Dopamine D2 receptor (DRD2) small molecule antagonists, cell-based qHTS assay (AID 1963595; active = well fitted inhibition curve with a large enough effect in the signal ratio in the repeat runs, with a control signal flat; the % refers to the signal ratio)
Procedure, shortened: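 Human DRD2 antagonist qHTS measuring cAMP by HTRF. The cells are exposed to compound for 10 min, then to NKH477 (200 nM) and quinpirole (12 nM) for 30 min at RT, with Ro20-1724 (0.1 mM) present throughout.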

[20] = target: 5-hydroxytryptamine receptor 2A (Homo sapiens) (UniProt P28223); experiment: 5-hydroxytryptamine receptor 2A (HTR2A) small molecule antagonists, cell-based qHTS assay (AID 1963586); note: nearly all actives have a fitted effect of over 45% in size
Procedure, shortened: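 CHO cells stably expressing human HTR2A were plated for 18 h at 37 C, then loaded with calcium dye for 1 h. Compounds were preincubated 5 min at room temperature before DOI (4 nM solution) was added. Kinetic fluorescence was read for 3 min.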
% is set by controls: 0 for no effect and ±100 for the full control effect.

KiSS-1 receptor (Homo sapiens), sequence (Q969F8 whole entry, looked up): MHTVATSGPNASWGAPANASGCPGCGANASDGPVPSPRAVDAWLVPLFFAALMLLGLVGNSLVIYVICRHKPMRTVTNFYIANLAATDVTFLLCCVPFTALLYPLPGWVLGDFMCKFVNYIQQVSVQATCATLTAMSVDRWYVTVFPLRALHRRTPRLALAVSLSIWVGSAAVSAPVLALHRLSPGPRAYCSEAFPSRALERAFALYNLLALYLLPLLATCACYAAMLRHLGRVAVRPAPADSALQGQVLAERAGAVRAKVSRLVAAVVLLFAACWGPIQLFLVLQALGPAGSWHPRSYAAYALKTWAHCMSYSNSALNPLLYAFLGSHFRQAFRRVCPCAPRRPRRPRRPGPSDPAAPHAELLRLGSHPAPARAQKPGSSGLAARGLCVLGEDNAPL
Beta-2 adrenergic receptor (Homo sapiens), sequence (P07550 whole entry, looked up): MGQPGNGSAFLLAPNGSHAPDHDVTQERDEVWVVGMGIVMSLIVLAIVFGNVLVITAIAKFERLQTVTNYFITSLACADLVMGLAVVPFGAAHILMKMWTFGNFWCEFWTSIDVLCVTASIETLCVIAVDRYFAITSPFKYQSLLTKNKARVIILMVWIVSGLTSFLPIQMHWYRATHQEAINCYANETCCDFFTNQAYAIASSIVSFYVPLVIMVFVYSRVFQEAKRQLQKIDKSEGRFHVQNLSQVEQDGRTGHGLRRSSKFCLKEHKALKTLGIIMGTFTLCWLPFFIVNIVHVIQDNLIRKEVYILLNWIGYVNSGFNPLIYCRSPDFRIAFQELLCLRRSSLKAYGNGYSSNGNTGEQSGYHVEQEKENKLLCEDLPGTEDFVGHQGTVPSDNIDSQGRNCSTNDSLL
5-hydroxytryptamine receptor 2A (Homo sapiens), sequence (P28223 whole entry, looked up): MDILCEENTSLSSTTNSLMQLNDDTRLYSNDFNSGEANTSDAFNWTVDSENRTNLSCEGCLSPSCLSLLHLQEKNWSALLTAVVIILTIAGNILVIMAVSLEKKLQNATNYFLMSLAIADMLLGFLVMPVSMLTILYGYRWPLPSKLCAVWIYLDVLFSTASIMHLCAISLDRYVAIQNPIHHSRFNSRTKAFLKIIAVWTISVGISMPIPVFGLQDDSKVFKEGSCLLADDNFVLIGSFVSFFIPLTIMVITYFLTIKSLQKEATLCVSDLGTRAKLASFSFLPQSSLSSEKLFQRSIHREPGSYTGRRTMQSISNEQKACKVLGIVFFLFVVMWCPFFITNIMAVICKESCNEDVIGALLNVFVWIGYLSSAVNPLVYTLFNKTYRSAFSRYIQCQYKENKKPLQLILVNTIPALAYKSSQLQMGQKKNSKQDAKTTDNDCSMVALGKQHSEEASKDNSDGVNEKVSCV
D(2) dopamine receptor (Homo sapiens), sequence (P14416 whole entry, looked up): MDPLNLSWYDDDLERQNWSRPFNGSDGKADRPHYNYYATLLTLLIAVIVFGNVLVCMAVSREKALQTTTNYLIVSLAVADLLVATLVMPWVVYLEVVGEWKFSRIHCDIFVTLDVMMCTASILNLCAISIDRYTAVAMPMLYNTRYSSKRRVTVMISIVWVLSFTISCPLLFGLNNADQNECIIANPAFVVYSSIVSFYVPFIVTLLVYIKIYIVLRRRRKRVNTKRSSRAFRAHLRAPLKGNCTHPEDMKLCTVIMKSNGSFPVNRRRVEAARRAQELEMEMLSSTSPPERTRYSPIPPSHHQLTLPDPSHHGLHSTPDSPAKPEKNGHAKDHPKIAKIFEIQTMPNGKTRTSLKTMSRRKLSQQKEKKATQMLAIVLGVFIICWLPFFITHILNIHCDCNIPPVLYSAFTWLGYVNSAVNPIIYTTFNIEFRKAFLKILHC
Muscarinic acetylcholine receptor M1 (Homo sapiens), sequence (P11229 whole entry, looked up): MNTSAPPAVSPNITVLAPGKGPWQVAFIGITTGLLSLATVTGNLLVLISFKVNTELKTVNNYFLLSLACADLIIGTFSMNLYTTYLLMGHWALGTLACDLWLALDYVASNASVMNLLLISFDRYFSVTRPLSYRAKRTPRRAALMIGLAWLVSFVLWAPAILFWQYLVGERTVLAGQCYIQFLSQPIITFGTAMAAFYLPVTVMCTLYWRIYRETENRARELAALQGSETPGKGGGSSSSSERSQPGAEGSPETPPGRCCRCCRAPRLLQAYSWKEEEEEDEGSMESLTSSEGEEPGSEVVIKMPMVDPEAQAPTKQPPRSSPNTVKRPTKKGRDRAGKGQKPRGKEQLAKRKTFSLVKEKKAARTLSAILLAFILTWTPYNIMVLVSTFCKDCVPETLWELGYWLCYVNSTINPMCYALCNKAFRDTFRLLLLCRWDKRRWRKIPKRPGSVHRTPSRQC
Gonadotropin-releasing hormone receptor (Homo sapiens), sequence (P30968 whole entry, looked up): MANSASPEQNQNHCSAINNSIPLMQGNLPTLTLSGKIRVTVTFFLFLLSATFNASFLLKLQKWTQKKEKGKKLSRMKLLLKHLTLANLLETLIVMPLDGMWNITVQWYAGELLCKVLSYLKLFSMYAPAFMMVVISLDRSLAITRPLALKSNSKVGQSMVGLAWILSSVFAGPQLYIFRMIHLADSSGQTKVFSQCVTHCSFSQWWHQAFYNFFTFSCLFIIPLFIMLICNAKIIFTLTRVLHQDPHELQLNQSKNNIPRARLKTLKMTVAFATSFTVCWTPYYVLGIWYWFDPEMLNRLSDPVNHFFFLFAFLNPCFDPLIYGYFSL

CN(C)CCN(Cc1ccsc1)c1ccccn1
inactive: Potency [1] | Potency [2] | Potency [3] | outcome [4] | outcome [5] | Potency [6] | Potency [7] | Potency [8] | Potency [9] | Potency [10] | Potency [11] | Potency [12] | Potency [13] | Potency [14] | Potency [15] | Potency [16] | Potency [17] | Potency [18] | Potency [19]

O=C(CCCN1CCN(c2ccccn2)CC1)c1ccc(F)cc1
inactive: Potency [1] | Potency [2] | Potency [3] | outcome [4] | outcome [5] | Potency [6] | Potency [7] | Potency [8] | Potency [9] | Potency [10] | Potency [11] | Potency [12] | Potency [13] | Potency [14] | Potency [15] | Potency [16] | Potency [17]

Cn1c(=O)cc(Oc2ccc(F)cc2F)c2cnc(NCC(C)(C)O)nc21
inactive: Potency [1] | Potency [2] | Potency [3] | outcome [4] | outcome [5] | Potency [6] | Potency [7] | Potency [8] | Potency [9] | Potency [10] | Potency [11] | Potency [20] | Potency [13] | Potency [17] | Potency [18] | Potency [19]

C#CCN[C@@H]1CCc2ccccc21
inactive: Potency [1] | Potency [2] | Potency [3] | outcome [4] | outcome [5] | Potency [6] | Potency [7] | Potency [8] | Potency [9] | Potency [10] | Potency [11] | Potency [12] | Potency [13] | Potency [14] | Potency [15] | Potency [16] | Potency [17] | Potency [18] | Potency [19]

CN1CCN(CC(=O)N2c3ccccc3C(=O)Nc3cccnc32)CC1
inactive: activity change, negative = cytotoxicity [1] 0.0434% [at 8.39 µM] | activity, positive = activation [2] -1.98% [at 8.39 µM] | activity change [3] -0.376% [at 5.22 µM, active compounds read high] | activation [4] 7.1% [at 6.97 µM] | activation [5] -0.198% [at 5.23 µM] | activation [6] 8.34% [at 5.99 µM] | activation [7] 0.0177% [at 5.99 µM] | activity change, negative = cytotoxicity [8] 5.54% [at 5.99 µM] | activity change, negative = cytotoxicity [9] 1.67% [at 5.99 µM] | activity change, negative = cytotoxicity [10] 22.9% [at 5.99 µM] | activation [11] -1.98% [at 5.99 µM] | activity, negative = inhibition [20] 57.8% [at 5.62 µM] | activation [15] -0.47% [at 8.39 µM] | activity change, negative = inhibition [16] -9.03% [at 8.39 µM] | activity change, negative = inhibition [17] -1.73% [at 8.39 µM] | activation [18] -0.938% [at 8.39 µM] | activity change, negative = inhibition [19] 3.87% [at 8.38 µM]

CC(C)=CC(=O)C=C(C)C
inactive: Potency [1] | Potency [2] | Potency [3] | outcome [4] | outcome [5] | Potency [6] | Potency [7] | Potency [8] | Potency [9] | Potency [10] | Potency [11] | Potency [12] | Potency [13] | Potency [14] | Potency [15] | Potency [16] | Potency [17] | Potency [18]

CCCCCCCCCCCCSC
inactive: Potency [1] | Potency [2] | Potency [3] | outcome [4] | outcome [5] | Potency [6] | Potency [7] | Potency [8] | Potency [9] | Potency [10] | Potency [11] | Potency [20] | Potency [13] | Potency [14] | Potency [16] | Potency [17] | Potency [18] | Potency [19]
